Measurements from PubChem BioAssay (NCI).
The panel holds about 79,000 compounds, 15% with a hit somewhere; the sample as a whole holds those more often. Activity calls are given as the source filed them. Rule as the data show it: active = growth inhibition above about 70%; inactive = the rest.

Experiments:
[1] = NCI Yeast Anticancer Drug Screen. Data for the rad52 strain (AID 147);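 also: 0% = growth of vehicle-treated control cultures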; conditions: S. cerevisiae rad52 mutant growth inhibition, stronger effect = higher value
In short: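 Growth of repair-deficient yeast cells was compared between compound-treated and vehicle-treated cultures to give percent inhibition.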

[2] = NCI Yeast Anticancer Drug Screen. Data for the wt1 strain (AID 149);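 also: 0% = growth of vehicle-treated wt1 cultures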; conditions: S. cerevisiae wt1 strain (SPY 50644) growth inhibition, stronger effect = higher value
In short: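 Using yeast strain wt1, compound-induced growth inhibition was determined against vehicle-treated cultures.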

[3] = NCI Yeast Anticancer Drug Screen. Data for the rad50EPP+ strain (AID 151);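 also: 0% = growth of vehicle-treated control cultures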; conditions: S. cerevisiae rad50 mutant strain, stronger effect = higher value
In short: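 Measured: growth inhibition of rad50EPP+ yeast. Reference: vehicle-treated controls. Screen uses strains with defined genetic alterations in DNA damage repair or cell cycle control.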

[4] = NCI Yeast Anticancer Drug Screen. Data for the mgt1 strain (AID 153); conditions: S. cerevisiae mgt1 mutant growth inhibition, stronger effect = higher value
In short: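 Compounds were applied to mgt1 mutant yeast, and growth was then compared against vehicle-treated control cultures to give percent inhibition.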

[5] = NCI Yeast Anticancer Drug Screen. Data for the rad50 strain (AID 155);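 also: 0% = growth of vehicle-only cultures of the same strain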; conditions: S. cerevisiae rad50 strain growth inhibition, stronger effect = higher value
In short: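 Relative growth inhibition (compound vs vehicle) was measured in yeast with a defined repair-gene alteration.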

[6] = NCI Yeast Anticancer Drug Screen. Data for the mec2-1 strain (AID 157); conditions: S. cerevisiae mec2-1 strain, stronger effect = higher value
In short: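 Compounds were applied to mec2-1 yeast cells. Their growth was then compared with that of vehicle-treated cultures to give growth inhibition.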

[7] = NCI Yeast Anticancer Drug Screen. Data for the rad14 strain (AID 159);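 also: 0% = growth of vehicle-treated control cultures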; conditions: S. cerevisiae rad14 strain growth inhibition, stronger effect = higher value
In short: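 Screen for anticancer potential: a yeast strain altered in DNA damage repair is grown with compound, and reduced growth is quantified against vehicle controls.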

[8] = NCI Yeast Anticancer Drug Screen. Data for the sgs1 mgt1 strain (AID 161);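 also: 0% = growth of cultures given vehicle only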; conditions: S. cerevisiae sgs1 mgt1 strain, stronger effect = higher value
In short: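 Growth of a repair-deficient yeast mutant was monitored after compound treatment and expressed as inhibition relative to vehicle-treated cultures.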

[9] = NCI Yeast Anticancer Drug Screen. Data for the CLN2oe strain (AID 163);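 also: 0% = growth of vehicle-only control cultures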; conditions: S. cerevisiae CLN2oe strain, stronger effect = higher value
In short: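 Cells of an engineered yeast line with disturbed cell-cycle regulation are treated with compound. Inhibition of growth is then calculated relative to the vehicle-treated reference.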

[10] = NCI Yeast Anticancer Drug Screen. Data for the cln2 rad14 strain (AID 165);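 also: 0% = growth equal to vehicle treated cultures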; conditions: S. cerevisiae cln2 rad14 strain, stronger effect = higher value
In short: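 Strain: cln2 rad14 yeast, altered in cell cycle control and DNA damage repair. Read-out: growth inhibition vs vehicle.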

[11] = NCI Yeast Anticancer Drug Screen. Data for the bub3 strain (AID 167); conditions: S. cerevisiae bub3 mutant strain, stronger effect = higher value
In short: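 Screening used yeast with an engineered genetic alteration affecting cell cycle control. Compound-exposed cultures were compared with vehicle cultures, and reduced growth was taken as inhibition.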

[12] = NCI Yeast Anticancer Drug Screen. Data for the wt2 strain (AID 169);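 also: 0% = growth of vehicle-treated yeast cultures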; conditions: S. cerevisiae wt2 strain growth inhibition, stronger effect = higher value
In short: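 Growth of compound-treated yeast is measured and expressed as inhibition relative to vehicle-only controls.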

[13] = NCI Yeast Anticancer Drug Screen. Data for the mlh1 strain (AID 171);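 also: 0% = growth of vehicle-treated control cultures of the same strain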; conditions: S. cerevisiae mlh1 strain growth inhibition, stronger effect = higher value
In short: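 Test agents were incubated with yeast bearing a defined DNA damage repair or cell cycle control alteration; values are growth inhibition normalised to vehicle-treated cultures.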

[14] = NCI Yeast Anticancer Drug Screen. Data for the sgs1 strain (AID 173);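 also: 0% = growth of vehicle-only control cultures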; conditions: S. cerevisiae sgs1 mutant, stronger effect = higher value
In short: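 Strain with an altered DNA repair or cell cycle pathway exposed to compound. Growth then measured. Value = inhibition versus vehicle control.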

[15] = NCI Yeast Anticancer Drug Screen. Data for the mlh1 rad18 strain (AID 175); conditions: S. cerevisiae mlh1 rad18 strain growth inhibition, stronger effect = higher value
In short: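 A repair-deficient yeast strain is exposed to test compound, and growth is scored relative to vehicle-treated controls.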

[16] = NCI Yeast Anticancer Drug Screen. Data for the rad18 strain (AID 177); conditions: S. cerevisiae rad18 mutant growth inhibition, stronger effect = higher value
In short: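 DNA-repair-defective yeast; compound treatment; growth inhibition scored against vehicle.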

[17] = at 5.0 µM (retest, dose inferred, filed as 0.5)
[18] = at 50.0 µM (retest, dose inferred, filed as 5.0)

Measured: growth inhibition

CCC(/C=C/c1ccccc1)=N\Nc1ccc(Cl)cc1
inactive: [1]; at 1.2 µM -1% | [1]; at 3.7 µM 2% | [1]; at 11.0 µM -1% | [2]; at 1.2 µM 0% | [2]; at 3.7 µM -2% | [2]; at 11.0 µM -6% | [2]; at 33.0 µM 48% | [3]; at 1.2 µM 4% | [3]; at 3.7 µM 9% | [3]; at 11.0 µM 19% | [3]; at 33.0 µM 17% | [3]; at 100.0 µM 19% | [4]; at 1.2 µM -4% | [4]; at 3.7 µM 4% | [4]; at 11.0 µM 7% | [4]; at 33.0 µM 5% | [4]; at 100.0 µM 50% | [5]; at 1.2 µM 3% | [5]; at 3.7 µM 9% | [5]; [17] 2% | [5]; at 11.0 µM 12% | [6]; at 1.2 µM 0% | [6]; at 3.7 µM 5% | [6]; [17] -3% | [6]; at 11.0 µM 9% | [6]; at 33.0 µM 6% | [6]; at 100.0 µM 52% | [7]; at 1.2 µM 0% | [7]; at 3.7 µM 0% | [7]; at 11.0 µM 3% | [7]; at 33.0 µM 0% | [8]; [17] 2% | [9]; at 1.2 µM -1% | [9]; at 3.7 µM 1% | [9]; at 11.0 µM 8% | [9]; at 33.0 µM 8% | [9]; at 100.0 µM 48% | [10]; [17] 5% | [10]; [18] 38% | [11]; at 1.2 µM -2% | [11]; at 3.7 µM 2% | [11]; [17] 3% | [11]; at 11.0 µM 5% | [11]; at 33.0 µM 32% | [11]; at 100.0 µM 51% | [12]; at 1.2 µM -4% | [12]; at 3.7 µM -9% | [12]; at 11.0 µM -4% | [13]; at 1.2 µM -2% | [13]; at 3.7 µM 4% | [13]; at 11.0 µM 4% | [13]; at 33.0 µM 2% | [13]; at 100.0 µM 52% | [14]; at 1.2 µM -3% | [14]; at 3.7 µM -4% | [14]; at 11.0 µM -1% | [15]; [17] 7% | [16]; at 1.2 µM -3% | [16]; at 3.7 µM 1% | [16]; at 11.0 µM 3%
active: [1]; at 33.0 µM 86% | [1]; at 100.0 µM 93% | [2]; at 100.0 µM 93% | [5]; at 33.0 µM 77% | [5]; [18] 83% | [5]; at 50.0 µM 97.6% | [5]; at 100.0 µM 93% | [6]; [18] 80% | [6]; at 50.0 µM 85.5% | [7]; at 100.0 µM 76% | [8]; [18] 81% | [8]; at 50.0 µM 86.5% | [10]; at 50.0 µM 89.5% | [11]; [18] 86% | [11]; at 50.0 µM 97.8% | [12]; at 33.0 µM 80% | [12]; at 100.0 µM 94% | [14]; at 33.0 µM 77% | [14]; at 100.0 µM 95% | [15]; [18] 91% | [15]; at 50.0 µM 96% | [16]; at 33.0 µM 79% | [16]; at 100.0 µM 95%
